Our source for the growth values is PubChem BioAssay (NCI).

About 83,000 compounds went through this panel and 20% of them were active in at least one assay; those are over-represented in the sample as a whole.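 Treatment: one concentration, 48 hours, 96-well format. Scoring: percent growth, with anything below 10 considered active.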 Values without a mark were called inactive. Activity calls are given as the source filed them.

Some test systems named below: DU-145 prostate; MALME-3M melanoma; MDA-MB-231 breast; RXF 393 renal; SF-268 CNS; SF-295 CNS; SF-539 CNS; UACC-257 melanoma; M14 melanoma; K-562 leukemia.
What all share (assay): NCI-60 one-dose screen, 48 h (100 = growth as untreated, 0 = no growth, -100 = all killed)
Common to all, as to conditions: 10 µM

On to `Cc1nc2n(c(=O)c1CCN1CCC(c3noc4cc(F)ccc34)CC1)CCC[C@@H]2O`, for which the growth with DU-145 prostate was 105%; with MALME-3M melanoma, 89.6%; in the assay on MDA-MB-231 breast, 90.5%; with RXF 393 renal it was 108%; in the assay on SF-268 CNS, 102%; with SF-295 CNS it was 87%. Moreover, the values for the growth in the assay with SF-539 CNS, with UACC-257 melanoma and in the assay with M14 melanoma were 98.5%, 96.2% and 104%, respectively.

`COc1cc2nc(SCC(=O)Nc3cc(OC)c(OC)c(OC)c3)n(Cc3ccccc3)c(=O)c2cc1OC`: the growth with DU-145 prostate was 54.6%; with MALME-3M melanoma, 45.6%; with MDA-MB-231 breast, 41%; in the assay on RXF 393 renal, 36.7%; in the assay with SF-268 CNS it was 39.5%; in the assay with SF-295 CNS it was 45.8%. In addition, the results for the growth in the assay with SF-539 CNS, with UACC-257 melanoma and with M14 melanoma were 6.77% (active), 20.6% and 39.3%, respectively.

For `O=C(Nc1ccc(OCc2nnc(-c3ccc(Cl)cc3)o2)c(F)c1)Nc1ccc(Cl)c(C(F)(F)F)c1`, the growth in the assay with DU-145 prostate was 9.34% (active); in the assay on K-562 leukemia, 11.2%; in the assay with RXF 393 renal, -10.2% (active); in the assay with SF-268 CNS it was 22.5%; in the assay with SF-295 CNS, 1.05% (active); with SF-539 CNS, 12.3%. Besides, the figures for the growth in the assay on UACC-257 melanoma and in the assay on M14 melanoma were -4.65% (active) and 3.31% (active), respectively.

Take `Cc1ccccc1N1C(=O)c2cc(S(N)(=O)=O)c(Cl)cc2NC1C` (centres undefined): the growth in the assay on DU-145 prostate is 111%; in the assay on MALME-3M melanoma it was 103%; in the assay on MDA-MB-231 breast it was 119%; in the assay with RXF 393 renal, 128%; in the assay on SF-268 CNS, 106%; in the assay on SF-295 CNS, 103%. Moreover, the values for the growth in the assay with SF-539 CNS, in the assay on UACC-257 melanoma and with M14 melanoma were 111%, 102% and 111%, respectively.

On to `CCCCC(CC)CN=C(N)NC(N)=NCCCCCCN=C(N)NC(N)=NCC(CC)CCCC` (centres undefined), for which the growth in the assay with DU-145 prostate is -98.1% (active); with MALME-3M melanoma, -73% (active); with MDA-MB-231 breast, -84.6% (active); in the assay with RXF 393 renal, -43.5% (active); with SF-268 CNS it was -82.8% (active); in the assay with SF-295 CNS, -84.8% (active). The growth in the assay on SF-539 CNS is -76.9% (active); in the assay with UACC-257 melanoma, -47.1% (active); with M14 melanoma, -65.1% (active).

Turning to `CC(=O)[C@@]12O[C@](C)(c3ccccc3)O[C@@H]1CC1C3CCC4=CC(=O)CC[C@]4(C)C3CC[C@@]12C` (some centres undefined), the growth with DU-145 prostate was 97.1%; in the assay on MALME-3M melanoma, 85.2%; in the assay on MDA-MB-231 breast, 94.4%; with RXF 393 renal, 88.9%; with SF-268 CNS, 77.4%; in the assay with SF-295 CNS, 44.4%. Besides, the growth in the assay on SF-539 CNS is 91.6%; in the assay on UACC-257 melanoma, 73.2%; with M14 melanoma it was 87%.

Take `Nc1nc(Cl)nc2c1ncn2C1O[C@H](CO)[C@@H](O)[C@@H]1F` (some centres undefined): the growth in the assay on DU-145 prostate is -3.84% (active); with MALME-3M melanoma, 60.9%; in the assay with MDA-MB-231 breast, 70%; with RXF 393 renal, 42.2%; with SF-268 CNS it was 9.03% (active); in the assay with SF-295 CNS, 14.2%. The growth in the assay on SF-539 CNS is 37.7%; in the assay with UACC-257 melanoma, 22.7%; in the assay on M14 melanoma it was -48.4% (active).

For the molecule `O=C(CCCCCCC(=O)Nc1ccccc1)NO`, the growth was 3.46% (active) in the assay on DU-145 prostate; 1.69% (active) in the assay on MALME-3M melanoma; 16.4% in the assay with MDA-MB-231 breast; -39.9% (active) in the assay on RXF 393 renal; 14.9% in the assay with SF-268 CNS; -22.6% (active) in the assay on SF-295 CNS. Further, the growth in the assay on SF-539 CNS was 16.8%; in the assay with UACC-257 melanoma, -26% (active); with M14 melanoma it was 23%.

Consider `OC[C@H]1OC([S-])[C@H](O)[C@@H](O)[C@@H]1O.[Au+]` (some centres undefined), for which the growth is 111% in the assay on DU-145 prostate; 137% with MALME-3M melanoma; 70% in the assay on MDA-MB-231 breast; 93.2% in the assay on RXF 393 renal; 88.2% in the assay on SF-268 CNS; 113% in the assay with SF-295 CNS. Besides, the growth is 84.3% in the assay with SF-539 CNS, 90% in the assay on UACC-257 melanoma and 81.6% with M14 melanoma.

For the molecule `COc1cc(C2CC(c3cc(Cl)c(C)cc3O)=NN2c2ccc(S(N)(=O)=O)cc2)cc(OC)c1OC` (centres undefined), the growth in the assay with DU-145 prostate is 35.9%; in the assay with MALME-3M melanoma, 31.9%; with MDA-MB-231 breast, -8.53% (active); with RXF 393 renal it was -2.73% (active); in the assay on SF-268 CNS, 24.6%; in the assay on SF-295 CNS, 22%. Also, the figures for the growth with SF-539 CNS, in the assay on UACC-257 melanoma and in the assay with M14 melanoma were 2.6% (active), 44.7% and -26.5% (active), respectively.

For the molecule `CN1CCN(C2=Nc3ccccc3Oc3ccc(Cl)cc32)CC1`, the growth with DU-145 prostate was 108%; in the assay with MALME-3M melanoma, 91.7%; in the assay with MDA-MB-231 breast, 76%; in the assay on RXF 393 renal it was 108%; in the assay with SF-268 CNS, 109%; with SF-295 CNS it was 94.8%. For the same molecule, the growth with SF-539 CNS was 111%; with UACC-257 melanoma, 96.5%; in the assay with M14 melanoma, 103%.

As to `CCCCCC(=O)O[C@]1(C(C)=O)CCC2C3CCC4=CC(=O)CC[C@]4(C)C3CC[C@@]21C` (some centres undefined), the growth in the assay with DU-145 prostate is 55.4%; with MALME-3M melanoma, 62.1%; with MDA-MB-231 breast it was 29.1%; in the assay on RXF 393 renal, 53.2%; in the assay on SF-268 CNS, 43.6%; with SF-295 CNS, 13.1%. Further, the growth in the assay on SF-539 CNS is 74.8%; in the assay with UACC-257 melanoma, 14%; in the assay on M14 melanoma, 23.8%.

For `O=C1Cc2cc(CCN3CCN(c4nsc5ccccc45)CC3)c(Cl)cc2N1`, the growth in the assay with DU-145 prostate is 95.4%; in the assay on MALME-3M melanoma, 94.2%; in the assay on MDA-MB-231 breast, 89.5%; with RXF 393 renal, 91.7%; with SF-268 CNS, 92.9%; with SF-295 CNS, 91.9%. The growth in the assay with SF-539 CNS is 105%; in the assay on UACC-257 melanoma, 86.3%; with M14 melanoma, 105%.

As for `CC(C)Cc1ccc([C@H](C)C(=O)O)cc1`, the growth in the assay on DU-145 prostate was 122%; with MALME-3M melanoma, 107%; in the assay with MDA-MB-231 breast it was 108%; in the assay on RXF 393 renal, 114%; with SF-268 CNS, 111%; with SF-295 CNS, 99%. The growth was 104% with SF-539 CNS, 107% with UACC-257 melanoma and 101% in the assay on M14 melanoma.

Take `CCCCc1oc2ccccc2c1C(=O)c1cc(I)c(OCCN(CC)CC)c(I)c1`: the growth in the assay on DU-145 prostate was 34.1%; in the assay with MALME-3M melanoma, -72.6% (active); with MDA-MB-231 breast, -79.8% (active); in the assay on RXF 393 renal, -70.3% (active); with SF-268 CNS it was 30.8%; in the assay on SF-295 CNS, -66.7% (active). The growth with SF-539 CNS is -19% (active); in the assay with UACC-257 melanoma it was -61% (active); in the assay with M14 melanoma, -75.3% (active).
